According to PubChem BioAssay (Tox21):
Records with an inconclusive call do not appear. Calls of active or inactive are those of the source. Unless noted, calls follow the shape of the full dose curve.

What was measured:
[1] = Nuclear factor erythroid 2-related factor 2/antioxidant responsive element (Nrf2/ARE) small molecule agonists: qHTS cell viability counter screen in human keratinocytes (AID 1919968; active = well fitted curve in the direction sought with a large enough effect in the repeat runs; an effect the other way counts as inactive or inconclusive; also: nearly all actives have a fitted effect of over 55% in size)
In short: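 Measured as CellTiter-Fluor fluorescence, this readout tracks cytotoxicity in the same wells as the ARE-luciferase screen. HaCaT reporter cells (1,500/well) received compounds after a 5 h pre-incubation and were exposed for 23 h.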

[2] = Nuclear factor erythroid 2-related factor 2/antioxidant responsive element (Nrf2/ARE) small molecule agonists: luciferase reporter gene qHTS assay in human keratinocytes (AID 1919969); also: nearly all actives have a fitted effect of over 35% in size
[3] = target: Gonadotropin-releasing hormone receptor (Homo sapiens) (UniProt P30968); test: Human gonadotropin-releasing hormone receptor (GnRHR) small molecule agonists, calcium flux assay in GnRHR-HEK293 cells (AID 1920063); also: nearly all actives have a fitted effect of over 35% in size
In short: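 Fluorescence kinetics (480 nm excitation, 540 nm emission; 3 min, 1 s steps) report calcium mobilisation in human GnRHR-HEK293 cells in agonist mode. Dye incubation: 1 h, 37 C.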

[4] = target: KiSS-1 receptor (Homo sapiens) (UniProt Q969F8); test: Human kisspeptin (KISS1R) small molecule agonists, calcium flux assay in KISS1R-HEK293 cells (AID 1920064; active = well fitted curve in the direction sought with a large enough effect in the repeat runs; an effect the other way counts as inactive or inconclusive)
In short: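 Measures KISS1R agonism through calcium-sensitive dye fluorescence in stably transfected HEK293 cells, read for 3 min after pin-tool compound delivery; 15-point titrations in triplicate.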

[5] = G protein-coupled receptor (GPCR) small molecule agonists, calcium flux assay: HEK293 wild type cell line counter screen (AID 1920065)
In short: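 Readout: fluorescence at 480 nm excitation/540 nm emission, sampled at 1 s intervals for 3 min. Cells had been cultured 18 h, then dye-loaded 1 h at 37 C before compound or ATP addition.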

[6] = p53 small molecule agonists, cell-based qHTS assay with human liver microsomes (AID 1963577);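 also: p53 response element beta-lactamase reporter cells with liver microsomes plus NADPH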
In short: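 16 h, 37 C exposure of p53RE-bla cells to compounds with human liver microsomes and NADPH (0.5 mg/mL final each); detection via LiveBLAzer mixture, 2 h dark at room temperature.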

[7] = p53 small molecule agonists, cell-based qHTS assay with rat liver microsomes (AID 1963578)
In short: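 With rat liver microsomes and NADPH present (0.5 mg/mL final each), p53RE-bla cells are treated with compound for 16 h at 37 C. LiveBLAzer detection mixture is then applied for 2 h at room temperature in the dark.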

[8] = p53 small molecule agonists, cell-based qHTS assay with human liver microsomes: qHTS cell viability counter screen (AID 1963579); also: nearly all actives have a fitted effect of over 45% in size
In short: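 In this multiplexed counter screen, the reporter plates were subsequently treated with CellTiter-Glo so that cell viability, reflected by luminescence, could be recorded for p53RE-bla cells dosed 16 h with compounds under microsomal activation (HLM and NADPH).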

[9] = p53 small molecule agonists, cell-based qHTS assay with rat liver microsomes: qHTS cell viability counter screen (AID 1963580); also: nearly all actives have a fitted effect of over 45% in size
In short: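 In HCT-116 cells carrying a p53 response element-bla reporter, compounds were metabolically activated in situ by rat liver microsomes with NADPH over 16 h. Cell ATP content then served as the cytotoxicity measure.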

[10] = p53 small molecule agonists, cell-based qHTS assay: qHTS cell viability counter screen (AID 1963581); also: nearly all actives have a fitted effect of over 45% in size
In short: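 In the same plates used for the p53 bla reporter, HCT-116 cells given compounds for 16 h at 37 C received CellTiter-Glo; luminescence was recorded 30 min later at room temperature.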

[11] = p53 small molecule agonists, cell-based qHTS assay (AID 1963582; active = well fitted activation curve with a large enough effect in the signal ratio in the repeat runs, not every such curve was filed as active; the % refers to the signal ratio)
In short: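 Compounds are pin-transferred in DMSO onto p53RE-bla cells and incubated 16 h at 37 C. The B/G FRET beta-lactamase substrate is then applied for 2 h at RT and fluorescence recorded.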

[12] = target: 5-hydroxytryptamine receptor 2A (Homo sapiens) (UniProt P28223); test: 5-hydroxytryptamine receptor 2A (HTR2A) small molecule antagonists, cell-based qHTS assay (AID 1963586); also: nearly all actives have a fitted effect of over 45% in size
In short: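 Antagonist-mode intracellular calcium assay: DOI (4 nM) added after 5 min compound pre-incubation at room temperature to dye-loaded HTR2A-CHO cells. Fluorescence followed for 3 min, sampled every second.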

[13] = target: 5-hydroxytryptamine receptor 2A (Homo sapiens) (UniProt P28223); test: 5-hydroxytryptamine receptor 2A (HTR2A) small molecule agonists, cell-based qHTS assay (AID 1963587); also: nearly all actives have a fitted effect of over 30% in size
In short: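 HTR2A-CHO cells, plated 18 h at 37 C/5% CO2, dye-loaded 1 h at 37 C; compounds in DMSO added by pin tool (agonist mode). Intracellular calcium flux read as kinetic fluorescence on FDSS over 2 min at 1 s intervals.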

[14] = target: Muscarinic acetylcholine receptor M1 (Homo sapiens) (UniProt P11229); test: Cholinergic receptor muscarinic 1 (CHRM1) small molecule antagonists, cell-based qHTS assay (AID 1963588); also: nearly all actives have a fitted effect of over 40% in size
In short: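 CHRM1-CHO calcium-flux assay, antagonist mode. Cells were seeded 18 h, dye-loaded 1 h at 37 C and given compound for 5 min at RT, then acetylcholine was added at 50nM. FDSS fluorescence was read 3 min; 15 concentrations, three runs.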

[15] = target: Muscarinic acetylcholine receptor M1 (Homo sapiens) (UniProt P11229); test: Cholinergic receptor muscarinic 1 (CHRM1) small molecule agonists, cell-based qHTS assay (AID 1963589); also: nearly all actives have a fitted effect of over 35% in size
In short: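 Each compound was tested at 15 concentrations across three independent runs on dye-loaded CHO cells stably expressing human CHRM1, reading intracellular calcium fluorescence kinetically at 1 sec intervals.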

[16] = cAMP Responsive Elements (CRE) small molecule agonists, cell-based qHTS assay (AID 1963590)
In short: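 Cell line: CRE-bla HEK 293T; medium DMEM/10% dialyzed FBS/0.1 mM NEAA/1 mM pyruvate/25 mM HEPES; 3 h compound exposure; beta-lactamase FRET readout after 2 h substrate loading at RT.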

[17] = cAMP Responsive Elements (CRE) small molecule antagonists, cell-based qHTS assay (AID 1963591; active = well fitted inhibition curve with a large enough effect in the signal ratio in the repeat runs, not every such curve was filed as active; the % refers to the signal ratio)
In short: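 Inhibition of NKH477-driven (0.25 uM final) CRE-beta-lactamase signal in HEK293T cells, 3 h compound exposure at 37 °C, detected by FRET substrate fluorescence.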

[18] = target: Beta-2 adrenergic receptor (Homo sapiens) (UniProt P07550); test: Adrenergic beta2 receptor (ADRB2) small molecule antagonists, cell-based qHTS assay (AID 1963592); also: series mostly up to about 92 µM; nearly all actives have a fitted effect of over 50% in size
In short: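 Cells (CHO, stable ADRB2 overexpression) incubated 18-20hr at 37C; compounds added from DMSO; agonist mix (1nM isoproterenol, 100uM IBMX, 25uM Ro-20-1724) added; 0.5hr RT; d2-cAMP and anti-cAMP-cryptate added; 1hr RT; 665/615 nm read.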

[19] = target: D(2) dopamine receptor (Homo sapiens) (UniProt P14416); test: Dopamine D2 receptor (DRD2) small molecule agonists, cell-based qHTS assay (AID 1963594); also: nearly all actives have a fitted effect of over 35% in size
In short: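 HEK293 cells stably expressing DRD2 were cultured 24 h at 37 C, then given Ro20-1724 (0.1 mM final) and compounds for 10 min at room temperature. NKH477 (200nM) was then added for 30 min. cAMP was read by HTRF.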

[20] = target: D(2) dopamine receptor (Homo sapiens) (UniProt P14416); test: Dopamine D2 receptor (DRD2) small molecule antagonists, cell-based qHTS assay (AID 1963595; active = well fitted inhibition curve with a large enough effect in the signal ratio in the repeat runs, with a control signal flat; the % refers to the signal ratio)
In short: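 Readout: HTRF cAMP, cAMP-d2 competing with cellular cAMP for anti-cAMP cryptate, read after 1 h. Cells: DRD2-HEK293. Conditions: 0.1 mM Ro20-1724, 12 nM quinpirole, 200 nM NKH477, 30 min RT.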
% is scaled to controls: 0 for no effect and ±100 for the full control effect.

D(2) dopamine receptor (Homo sapiens), sequence (P14416 whole entry, looked up): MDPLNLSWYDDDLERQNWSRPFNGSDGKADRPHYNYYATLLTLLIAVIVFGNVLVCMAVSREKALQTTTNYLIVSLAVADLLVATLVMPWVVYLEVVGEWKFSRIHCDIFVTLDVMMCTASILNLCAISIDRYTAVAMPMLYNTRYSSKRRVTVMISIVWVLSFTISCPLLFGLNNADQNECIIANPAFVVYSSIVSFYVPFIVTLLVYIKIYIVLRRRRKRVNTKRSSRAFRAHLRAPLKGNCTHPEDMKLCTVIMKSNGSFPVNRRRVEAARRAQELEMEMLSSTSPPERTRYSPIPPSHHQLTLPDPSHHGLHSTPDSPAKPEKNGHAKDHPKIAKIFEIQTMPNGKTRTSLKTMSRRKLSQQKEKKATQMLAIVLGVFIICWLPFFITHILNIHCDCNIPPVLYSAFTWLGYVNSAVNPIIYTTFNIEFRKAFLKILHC
Beta-2 adrenergic receptor (Homo sapiens), sequence (P07550 whole entry, looked up): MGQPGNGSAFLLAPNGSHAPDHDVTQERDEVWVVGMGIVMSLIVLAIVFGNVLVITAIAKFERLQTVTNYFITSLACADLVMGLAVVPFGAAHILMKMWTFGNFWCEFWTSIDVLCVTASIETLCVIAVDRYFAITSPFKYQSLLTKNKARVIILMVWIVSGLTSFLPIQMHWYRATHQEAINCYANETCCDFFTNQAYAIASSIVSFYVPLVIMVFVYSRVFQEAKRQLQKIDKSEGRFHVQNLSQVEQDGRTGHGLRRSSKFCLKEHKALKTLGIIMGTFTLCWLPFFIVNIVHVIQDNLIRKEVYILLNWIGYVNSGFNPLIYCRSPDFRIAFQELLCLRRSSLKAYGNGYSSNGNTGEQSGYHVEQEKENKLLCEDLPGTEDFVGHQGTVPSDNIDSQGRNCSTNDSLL
Gonadotropin-releasing hormone receptor (Homo sapiens), sequence (P30968 whole entry, looked up): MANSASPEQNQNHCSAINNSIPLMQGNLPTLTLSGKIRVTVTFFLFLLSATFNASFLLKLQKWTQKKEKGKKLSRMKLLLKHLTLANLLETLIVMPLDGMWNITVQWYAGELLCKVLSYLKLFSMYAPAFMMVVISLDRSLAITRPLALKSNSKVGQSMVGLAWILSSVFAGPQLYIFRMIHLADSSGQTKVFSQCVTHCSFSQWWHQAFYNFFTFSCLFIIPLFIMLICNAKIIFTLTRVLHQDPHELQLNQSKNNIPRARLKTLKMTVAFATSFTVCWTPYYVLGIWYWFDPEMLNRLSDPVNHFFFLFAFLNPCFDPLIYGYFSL
KiSS-1 receptor (Homo sapiens), sequence (Q969F8 whole entry, looked up): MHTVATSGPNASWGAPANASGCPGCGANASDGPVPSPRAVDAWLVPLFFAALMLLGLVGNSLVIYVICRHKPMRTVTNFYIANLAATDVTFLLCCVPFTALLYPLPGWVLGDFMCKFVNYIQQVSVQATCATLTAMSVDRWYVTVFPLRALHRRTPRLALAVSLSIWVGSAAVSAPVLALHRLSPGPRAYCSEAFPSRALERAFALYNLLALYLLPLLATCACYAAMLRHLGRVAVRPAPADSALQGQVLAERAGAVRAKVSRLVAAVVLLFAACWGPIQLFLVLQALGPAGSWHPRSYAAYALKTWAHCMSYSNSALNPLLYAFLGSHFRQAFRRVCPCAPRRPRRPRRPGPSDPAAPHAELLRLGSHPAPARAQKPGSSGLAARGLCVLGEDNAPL
Muscarinic acetylcholine receptor M1 (Homo sapiens), sequence (P11229 whole entry, looked up): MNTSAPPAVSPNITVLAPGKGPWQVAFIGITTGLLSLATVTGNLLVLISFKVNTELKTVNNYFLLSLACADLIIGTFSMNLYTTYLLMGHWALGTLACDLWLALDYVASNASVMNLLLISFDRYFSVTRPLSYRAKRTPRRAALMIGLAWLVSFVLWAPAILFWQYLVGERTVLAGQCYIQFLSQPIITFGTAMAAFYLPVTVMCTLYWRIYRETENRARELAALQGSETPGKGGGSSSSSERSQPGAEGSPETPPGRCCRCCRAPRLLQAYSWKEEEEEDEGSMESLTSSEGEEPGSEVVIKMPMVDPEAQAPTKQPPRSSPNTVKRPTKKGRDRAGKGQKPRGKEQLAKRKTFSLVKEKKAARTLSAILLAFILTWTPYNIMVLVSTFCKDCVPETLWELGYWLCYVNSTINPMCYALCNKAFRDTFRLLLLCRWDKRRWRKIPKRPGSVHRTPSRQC
5-hydroxytryptamine receptor 2A (Homo sapiens), sequence (P28223 whole entry, looked up): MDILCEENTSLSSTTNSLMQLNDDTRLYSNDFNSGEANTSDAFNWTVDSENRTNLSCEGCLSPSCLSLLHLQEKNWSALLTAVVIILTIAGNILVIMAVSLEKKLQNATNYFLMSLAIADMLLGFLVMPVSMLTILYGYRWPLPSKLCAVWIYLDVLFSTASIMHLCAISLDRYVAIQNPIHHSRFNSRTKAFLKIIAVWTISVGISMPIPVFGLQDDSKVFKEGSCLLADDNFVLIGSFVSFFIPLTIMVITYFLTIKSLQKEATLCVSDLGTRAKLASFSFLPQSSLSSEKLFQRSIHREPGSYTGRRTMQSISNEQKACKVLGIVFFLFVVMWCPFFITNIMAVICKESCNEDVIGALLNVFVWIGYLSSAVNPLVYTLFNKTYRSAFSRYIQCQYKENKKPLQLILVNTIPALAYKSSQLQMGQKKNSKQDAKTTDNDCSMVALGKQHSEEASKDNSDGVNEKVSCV

CCCC(=O)OCCC(C)C
inactive: Potency [1] | Potency [2] | Potency [3] | outcome [4] | outcome [5] | Potency [6] | Potency [7] | Potency [8] | Potency [9] | Potency [10] | Potency [11] | Potency [12] | Potency [13] | Potency [14] | Potency [15] | Potency [16] | Potency [17] | Potency [18] | Potency [19] | Potency [20]

CCCCCCCCCCOc1cc2c(=O)c(C(=O)OCC)c[nH]c2cc1OCC
inactive: activity change, negative = cytotoxicity [1] -4.24% [at 8.39 µM] | activity, positive = activation [2] -2.6% [at 8.39 µM] | activity change [3] 0.343% [at 5.22 µM, active compounds read high] | activation [4] -0.128% [at 6.97 µM] | activation [5] 0.101% [at 5.23 µM] | activation [6] 2.59% [at 5.99 µM] | activation [7] 0.878% [at 5.99 µM] | activity change, negative = cytotoxicity [8] 0.282% [at 5.99 µM] | activity change, negative = cytotoxicity [9] 11.2% [at 5.99 µM] | activity change, negative = cytotoxicity [10] -13% [at 5.99 µM] | activation [11] 4.71% [at 5.99 µM] | activity, negative = inhibition [12] 23.4% [at 5.62 µM] | activation [13] 1.5% [at 7.02 µM] | activity, negative = inhibition [14] -9.72% [at 5.58 µM] | activation [15] 0.0185% [at 6.97 µM] | activation [16] 0.069% [at 8.39 µM] | activity change, negative = inhibition [17] 0.102% [at 8.39 µM] | activity change, negative = inhibition [18] 4.81% [at 8.39 µM] | activation [19] -15.9% [at 8.39 µM] | activity change, negative = inhibition [20] 8.14% [at 8.38 µM]

CCCCCCCCCCCCCC=O
inactive: activity change, negative = cytotoxicity [1] -1.13% [at 8.39 µM] | activity, positive = activation [2] 0.0623% [at 8.39 µM] | activity change [3] -0.408% [at 5.22 µM, active compounds read high] | activation [4] 0.0205% [at 6.97 µM] | activation [5] 0.0655% [at 5.23 µM] | activation [6] 0.781% [at 5.99 µM] | activation [7] -2.08% [at 5.99 µM] | activity change, negative = cytotoxicity [8] -3.87% [at 5.99 µM] | activity change, negative = cytotoxicity [9] 0.418% [at 5.99 µM] | activity change, negative = cytotoxicity [10] -2.03% [at 5.99 µM] | activation [11] 5.85% [at 5.99 µM] | activity, negative = inhibition [12] 4.12% [at 5.62 µM] | activation [13] -1.86% [at 7.02 µM] | activity, negative = inhibition [14] 4.29% [at 5.58 µM] | activation [15] 0.649% [at 6.97 µM] | activation [16] -0.0207% [at 8.39 µM] | activity change, negative = inhibition [17] 0.604% [at 8.39 µM] | activity change, negative = inhibition [18] 0.833% [at 8.39 µM] | activation [19] 1.32% [at 8.39 µM] | activity change, negative = inhibition [20] 7.61% [at 8.38 µM]

OC[C@@H](O)C(O)[C@@H](O)CO (stereo not given in full)
inactive: Potency [1] | Potency [2] | Potency [3] | outcome [4] | outcome [5] | Potency [6] | Potency [7] | Potency [8] | Potency [9] | Potency [10] | Potency [11] | Potency [12] | Potency [13] | Potency [14] | Potency [15] | Potency [16] | Potency [17] | Potency [18] | Potency [19] | Potency [20]

COc1cc(-c2ccc(N=C=O)c(OC)c2)ccc1N=C=O
inactive: Potency [1] | Potency [2] | Potency [3] | outcome [4] | outcome [5] | Potency [6] | Potency [7] | Potency [8] | Potency [9] | Potency [10] | Potency [11] | Potency [12] | Potency [13] | Potency [14] | Potency [15] | Potency [16] | Potency [17] | Potency [18] | Potency [19] | Potency [20]

O=c1[nH]ncc2ccccc12
inactive: Potency [1] | Potency [2] | Potency [3] | outcome [4] | outcome [5] | Potency [6] | Potency [7] | Potency [8] | Potency [9] | Potency [10] | Potency [11] | Potency [12] | Potency [13] | Potency [14] | Potency [15] | Potency [16] | Potency [17] | Potency [18] | Potency [19] | Potency [20]
